Measurements: paper PMC4552634, “A New Set of Chemical Starting Points with Plasmodium falciparum Transmission-Blocking Potential for Antimalarial Drug Discovery” (PLoS ONE, 2015)
Read-outs that look alike come from different tables or passages of the source. The campaign covered roughly 13,000 compounds. About 3,200 (25%) showed an effect of 50% or more. The list shows a part of the results.

Test system: P. falciparum stage V gametocytes
Set-up: BacTiter-Glo ATP luminescence viability of purified stage V gametocytes in 384-well plates, per cent inhibition versus DMSO
Conditions: 48 h, 5 µM, inhibitor

Row | Compound | % Inhibition | % Inhibition (% Inhibition)
1 | NCCCNc1nc(Nc2ccc(C(F)(F)F)cc2F)c2c(=O)[nH]ccc2n1 [TCMDC-135056] | 108.1% | –
2 | Cc1ccc(-n2nc3ccc(NC(=O)c4ccc([N+](=O)[O-])o4)cc3n2)cc1C [TCMDC-123655] | 20.82% | –
3 | CN(C)CCCOc1cccc(NC(=O)Nc2ccc(Cl)c(Cl)c2)c1 [TCMDC-139538] | -5.244% | –
4 | O=C(NC1CCCCC1)N(Cc1ccc(-c2cccc(CNC3CCCC3)c2)cc1)C1CCN(Cc2ccccc2)CC1 [TCMDC-140638] | 83.36% | –
5 | O=C(Nc1ccc(Cl)cc1Cl)N[C@H]1CCN(CCCCCNC(=O)C2CC2c2ccc(Cl)c(Cl)c2)C1 (stereo partly drawn) [TCMDC-136268] | -5.844% | –
6 | Ic1cc(Nc2ncnc3ccsc23)ccc1OCc1ccccc1 [TCMDC-131945] | 7.84% | –
7 | Cc1[nH]c(C)c(-c2ccc(Br)cc2)c(=O)c1Cl [TCMDC-135043] | 62.53% | –
8 | Cn1c(=O)n(C)c2cc(CNCCNc3ccnc4cc(Cl)ccc34)ccc21 [TCMDC-125236] | 26.13% | –
9 | COc1cc2nc(N3CCC(CNC(=O)c4cc(Br)c(Br)s4)CC3)nc(N)c2cc1OC.O=C(O)C(F)(F)F [TCMDC-138213] | -9.659% | –
10 | CNCCCn1c(N(C)C)nc2cc(-n3cnc4cc(-c5ccc(Cl)cc5)sc4c3=O)ccc21 [TCMDC-138914] | 43.83% | –
11 | COc1ccc(C2CC(c3cccs3)=NN2C(=O)COc2cccc(C(C)=O)c2)cc1OC (stereo not drawn) [TCMDC-125111] | -18.64% | –
12 | NCC1CCCN1Cc1ccc(-c2cccc(-c3nc4ccc(F)cc4[nH]3)c2)cc1 (stereo not drawn) [TCMDC-132998] | 102.5% | –
13 | CC1CCN(Cc2c(O)ccc3c(=O)c(-c4nc5ccccc5s4)c(N)oc23)CC1 [TCMDC-124313] | 12.71% | –
14 | Cc1noc(C)c1-c1cccc(CNCc2ccc(-c3ccc(-c4nc5cc(F)ccc5[nH]4)s3)cc2)c1.O=C(O)C(F)(F)F [TCMDC-133054] | 12.51% | –
15 | O=C(/C=C/c1ccc(Cl)c(Cl)c1)NCCCCCN1CCC(NS(=O)(=O)c2cc(Cl)cc(Cl)c2)CC1 [TCMDC-135905] | 1.117% | –
16 | O=C(Cc1ccc(NC(=O)c2ccc(O)c(-c3ccc(Cl)c(Cl)c3)c2)cc1)NCCN1CCOCC1 [TCMDC-140853] | -3.124% | –
17 | CCC(C)CC(=O)Nc1ccc(OC)c(S(=O)(=O)N[C@@H]2CCN(C#N)C2)c1 (stereo partly drawn) [TCMDC-134061] | 14.31% | –
18 | COc1ccc(Nc2ncc3c(-c4cccc(NC(=O)CC(C)C)c4)c[nH]c3n2)cc1OC [TCMDC-135246] | 51.08% | –
19 | Fc1cc(Cl)ccc1Nc1ccnc2cc(-c3ccc(CN4CCSCC4)o3)ccc12 [TCMDC-138392] | 1.462% | –
20 | CN1CCN(c2ccnc3ccc(NC(=O)Cc4cccc(Cl)c4Cl)cc23)CC1 [TCMDC-139274] | -28.12% | –
21 | CCCc1cc(OC)c(CC2c3cc(O)c(C)cc3CCN2C)cc1OC (stereo not drawn) [TCMDC-137164] | -32.49% | –
22 | N#Cc1ccnc(-c2ccc(CNC3CCN(CC4Cn5c(=O)ccc6ccc(F)c4c65)CC3)cc2)c1 (stereo not drawn) [TCMDC-134408] | -28.26% | –
23 | O=C(Nc1ccc(N2CCNCC2)nc1)c1oc(-c2ccccc2)nc1C(F)(F)F [TCMDC-135131] | 3.26% | –

Row | Compound | % Inhibition | % Inhibition (% Inhibition)
24 | CCc1sc(-c2ccc(C(C)(C)C)cc2)nc1C(=O)NCCCN1CCCC1=O [TCMDC-133692] | 75.07% | –
25 | O=C(Nc1cccc(Cl)c1Cl)N[C@H]1CCN(CCCCCNC(=O)C2CC2c2ccc(Cl)c(Cl)c2)C1 (stereo partly drawn) [TCMDC-136267] | -46.93% | –
26 | N#Cc1ccccc1C1CCN(C2CCC(Nc3cc(-c4cccnc4)ccn3)CC2)CC1 (stereo not drawn) [TCMDC-134834] | -2.713% | –
27 | C#CCOc1ccc2ccccc2c1CNCCCCCCNCc1c(OCC#C)ccc2ccccc12 [TCMDC-137838] | 115.4% | –
28 | COC(=O)c1ccc(NC(=O)c2ccc(CCN3CCC(c4nc(COCC(F)(F)F)c(-c5ccc(F)cc5)o4)CC3)cc2)cc1 [TCMDC-138133] | -17.07% | –
29 | C=C(C)COc1ccc(-c2n[nH]c(C(F)(F)F)c2-c2ccccc2OC)c(O)c1 [TCMDC-124477] | 8.317% | –
30 | N#Cc1cc(C(=O)Nc2ccccc2)c(N)nc1SCC(=O)Nc1ccc(Br)cc1 [TCMDC-124873] | -53.64% | –
31 | CC[C@@]1(O)C(=O)OCc2c1cc1n(c2=O)Cc2c-1nc1cc3c(cc1c2CN1CCN(C)CC1)OCCO3 [TCMDC-131875] | -10.57% | –
32 | COc1ccc(-c2cccc(NC(=O)c3cccc(Cl)c3)c2)cc1CN1CCCC1 [TCMDC-132615] | 79.62% | –
33 | CCCCc1cc(N2CCC(NC(C)=O)C2)nc(Nc2ccc(C)cc2)n1 (stereo not drawn) [TCMDC-134020] | 11.89% | –
34 | C/C=C1\CN2CC[C@H]1C[C@H]2[C@H](O)c1ccnc2ccc(OC)cc12 [TCMDC-138074] | – | 4.282%
35 | O=S(=O)(Nc1ccc2nccc(N3CCNCC3)c2c1)c1ccc(-c2ccccc2)cc1 [TCMDC-139546] | 12.57% | –
36 | CS(=O)(=O)n1c(CN2CCN(c3ncc(C(F)(F)F)cc3Cl)CC2)nc2ccccc21 [TCMDC-134291] | 88.45% | –
37 | COc1ccc(NC(=O)c2ccc(Br)c(C)c2)cc1N1CCN(CCCc2c[nH]c3ccccc23)CC1 [TCMDC-139036] | 49.59% | –
38 | N=C(N)c1ccc(C(=O)Nc2cccc(C(=N)N)c2)cc1 [TCMDC-137804] | 7.039% | –
39 | CSC1=NC(=Nc2c(C)cccc2C)C2(CCCCC2)N1c1ccccc1Cl [TCMDC-124143] | 13.06% | –
40 | CN1CCN(CCCN(Cc2ccc(-c3cccc(CNCc4ccc5c(c4)OCO5)c3)cc2)C(=O)NCCc2ccccc2)CC1 [TCMDC-140947] | 67.47% | –
41 | O=C1COc2ccc(S(=O)(=O)N3CCC[C@@H]3CCN3CCC(c4c[nH]c5cnccc45)CC3)cc2N1 [TCMDC-141172] | 41.57% | –
42 | CS(=O)(=O)CCN(CCS(C)(=O)=O)Cc1ccc(-c2ccc3ncnc(Nc4ccc(OCc5cccc(F)c5)c(Cl)c4)c3c2)o1 [TCMDC-138624] | 0.5882% | –
43 | CCCCCCN=C(N)c1ccc2nc(-c3ccc(O)cc3)[nH]c2c1 [TCMDC-137218] | 15.89% | –
44 | O=C1c2ccc([N+](=O)[O-])cc2C(=O)N1c1ccc2[nH]ncc2c1 [TCMDC-131599] | -5.185% | –
45 | CCN1CC=C(c2c[nH]c3ccccc23)CC1 [TCMDC-124447] | -15.41% | –
